# Rows were chosen to be rich in hits. Some 7.3% of all compounds tested hit in one or more screens of this group.
# ELG1 genotox: genotoxicity induction in ELG1-luciferase HEK293T cells. HEK293T ELG1-luciferase reporter, luminescence, 16 h. Potency, µM (titrated, usually from 46 µM), without a hit: at the top dose activity change, positive = activation, usual class: activators. 1.3% of 330,000 active. AID 504466; also: % of control where 0% means no effect; nearly all actives have a fitted effect of over 60% in size
#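 ELG1-luciferase HEK293T cells, 2,000/well; compound pinned in; 16 hr, 37 °C, 5% CO2; ONE-Glo, 30 min RT; luminescence on CCD imager.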
# p53 reactivator: mutant p53 re-activation in reporter cells | H1299 p53-A138V BP100-luciferase reporter, luminescence, 24 h | Potency, µM (highest dose often 92.2 µM), for the others: top-dose activity change, positive = activation, hits mostly activators | 0.063% of 320,000 active | AID 504706; also: % of control where 0% means no effect; nearly all actives have a fitted effect of over 45% in size
#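 H1299 (p53-null), stable ts p53-A138V + BP100-Luc; 1000 cells/well, Opti-MEM/10% FBS; cpd 4 pt, 1:5; 24 h, 37 deg C, 5% CO2; detection reagent 10 min RT; luminescence.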
# SMN2 splice up: increases expression of the SMN2 splice variant. HEK293 SMN2-luciferase splicing reporter, luminescence, 30-36 h. Potency, µM (titrated, usually from 46.1 µM), for the others: at the top dose activity change, positive = activation, most hits filed as activators. 2.8% of 210,000 active. AID 1458; also: % of control where 0% means no effect; nearly all actives have a fitted effect of over 55% in size
#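 HEK293 cells carry an SMN2 minigene-luciferase reporter in which exon 7 inclusion puts luciferase in frame. Cells were seeded at 2000 cells/well, attached for 10-12 hours, then exposed to compounds for 30-36 hours at 37C before ONE-Glo luminescence.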
# NPC1 promoter act: NPC1 promoter activation. Huh7 NPC1 promoter luciferase reporter, 24 h. Potency, µM (series often up to 9.22 µM), for the others: top-dose activation, usual class: activators. 2.4% of 320,000 active. AID 485313; also: % of control where 0% means no effect; nearly all actives have a fitted effect of over 60% in size
#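 Luminescence from an NPC1 promoter-driven luciferase reporter in stably transfected Huh7 cells was measured after 24 h compound treatment at 37 °C, followed by 10 min ambient incubation with luciferase detection reagent.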
# Rab9 promoter act: Rab9 promoter activation; Huh7 Rab9 promoter-luciferase reporter, luminescence, 24 h; Potency, µM (doses to about 9.22 µM), inactives show at the highest dose activation, negative = inhibition, usual class: activators; 2.8% of 320,000 active; AID 485297; also: % of control where 0% means no effect; nearly all actives have a fitted effect of over 60% in size
#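 Cells were plated at 1500 per well in reduced-serum medium with 10% FBS and left 2 h. Compound in DMSO was then added for 24 h at 37 °C. Reporter signal was read by luminescence after 10 min with luciferase detection reagent.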
# FLuc modulator: counter-screen for miR-21 project: firefly luciferase inhibitors or activators. purified FLuc, Km substrates, luminescence inhibition. 6.9% of 360,000 active. Potency, µM (series often up to 57.5 µM), without a hit: at the highest dose activity change, negative = inhibition, actives largely listed as inhibitors. P08659. AID 588342;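 also: plate controls were vehicle for no effect and reference inhibitor for full effect; nearly all actives have a fitted effect of over 55% in size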
# Target sequence (P08659 whole entry, looked up): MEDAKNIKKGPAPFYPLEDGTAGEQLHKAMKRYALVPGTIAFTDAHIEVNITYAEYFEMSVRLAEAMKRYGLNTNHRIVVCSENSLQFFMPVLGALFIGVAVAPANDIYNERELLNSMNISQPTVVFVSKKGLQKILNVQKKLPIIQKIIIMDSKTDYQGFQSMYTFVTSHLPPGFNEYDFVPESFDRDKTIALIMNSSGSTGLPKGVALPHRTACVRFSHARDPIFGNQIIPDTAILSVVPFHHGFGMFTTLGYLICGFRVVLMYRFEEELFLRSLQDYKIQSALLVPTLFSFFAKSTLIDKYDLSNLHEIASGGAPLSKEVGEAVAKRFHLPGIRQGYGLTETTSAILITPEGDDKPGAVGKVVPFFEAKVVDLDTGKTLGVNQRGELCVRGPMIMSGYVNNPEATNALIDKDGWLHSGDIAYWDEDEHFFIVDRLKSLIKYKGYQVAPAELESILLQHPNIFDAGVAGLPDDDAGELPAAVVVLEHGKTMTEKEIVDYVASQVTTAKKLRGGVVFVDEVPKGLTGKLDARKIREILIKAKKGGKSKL
#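 Purified P. pyralis luciferase, 10 nM final, with Km-level 10 uM D-luciferin and 10 uM ATP in 50 mM Tris acetate pH 7.5, 10 mM Mg acetate, 0.01% Tween-20, 0.05% BSA; 6-point qHTS titration about 60 µM downward; luminescence read.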
# An asterisk follows results filed as active; ? = inconclusive; . = not tested or not shown; [ ] = another dose, or the depositor's remark. Calls follow the shape of the dose curve; as a rule, active = well fitted curve in the direction sought with a large enough effect; inconclusive = small, poorly fitted or top-dose-only effect, or another doubt; inactive = no such curve, though single readings can be large; an effect the other way counts as inactive or inconclusive. Potency is read from the fitted curve at half-maximal effect.
SMILES,ELG1 genotox,p53 reactivator,SMN2 splice up,NPC1 promoter act,Rab9 promoter act,FLuc modulator
COc1ccc(NC(=O)c2cc(-c3ccc(F)cc3)no2)cc1OC,.,.,.,.,.,-6%
CCOC(=O)c1sc(=NC(=O)c2cccc(Br)c2)n(C)c1C,?,4%,.,?,4.5µM*,-20%
Cc1cc(NC(=O)OC2CCCCC2)ccc1[N+](=O)[O-],22%,?,.,2.8µM*,2.8µM*,7.6µM*
COc1c(C(=O)NNC(=O)c2ccccc2)csc1Br,?,6%,.,?,2.8µM*,11µM*
Cc1nn(-c2ccccc2)c2c1N(CCCC(=O)NC(C)c1ccccc1)C(=O)CS2 (centres undefined),.,.,.,.,.,-3%
O=C(CCCn1c(=O)c2sccc2n(Cc2ccc(F)cc2Cl)c1=O)NCc1ccc2c(c1)OCO2,.,.,-1%,.,.,-12%
CCOc1ccc(N(Cc2cc3cc(OC)ccc3[nH]c2=O)C(=O)C2CCCO2)cc1 (centres undefined),0%,15%,.,2%,6%,6%
O=C(Nc1cccc(Cl)c1Cl)c1cc(S(=O)(=O)N2CCCCC2)ccc1F,.,.,.,.,.,-9%
O=C(O)CSc1cccc[n+]1[O-],.,.,-13%,.,.,7%
COc1cc2c(C#N)c(N3CCCC3)nc(N)c2c(N)n1,11%,6%,.,-1%,-1%,17µM*
CC1(C)Cc2nc3sc4c(SCC(=O)NCc5ccccc5)ncnc4c3cc2CO1,4.1µM*,?,?,26%,23%,2.7µM*
CN1C(=O)CSc2ccc(NC(=O)N3CCN(c4ccccn4)CC3)cc21,0%,-15%,-3%,-5%,-8%,-5%
O=C(NCCc1ccc(Cl)cc1)c1cnc2sc(N3CCCCC3)nn2c1=O,.,.,.,.,.,4%
NS(=O)(=O)c1ccc(NC(=O)COC(=O)COc2ccc(Cl)cc2)cc1,-4%,0%,11%,-6%,-1%,6%
COc1ccc(Cl)cc1-n1nnc(-c2nc(-c3ccccc3)no2)c1C,.,.,.,.,.,15µM*
CCc1ccc2nc(N3CCN(C(=O)c4ccco4)CC3)sc2c1,.,.,.,.,.,11µM*
O=C(O)C(F)(F)C(F)(F)C(F)(F)C(F)(F)C(=O)O,.,.,3%[9.22 µM],.,.,.
CCc1cccc(NC(=O)Cn2nc(C)c3sc4ccccc4c3c2=O)c1,.,.,.,.,.,-1%
CCOC(=O)CNC(=O)c1ccc2[nH]c3ccccc3c2c1,7%,2%,-7%,-4%,-3%,17µM*
COc1ccccc1N1CCN(S(=O)(=O)CCNC(=O)C2CCCCC2)CC1,-20%,-2%,.,8%,-5%,8%
O=C(CNC(=O)c1ccco1)Nc1ccc(N2CCCCCC2)cc1,?,?,.,29%,28%,17µM*
Cc1ccc(-c2nc3ccccc3c(=O)o2)cc1,?,19%,.,?,3.2µM*,4.3µM*
CC(C)(C)c1ccc(-c2noc(CCC(=O)Nc3cccnc3)n2)cc1,?,13%,.,-39%,-37%,1.7µM*
CCc1ccc(CNC(=O)c2cc(=O)[nH]c3ccc(S(=O)(=O)N4CCCCC4)cc23)cc1,.,.,.,.,.,0%
CC(C)(C)C(=O)N1CCN(c2nc3ccccc3s2)CC1,16%[9.26 µM],?,.,2.5µM*,?,15µM*
SMILES,ELG1 genotox,p53 reactivator,SMN2 splice up,NPC1 promoter act,Rab9 promoter act,FLuc modulator
O=C(Nc1ccc(F)c(Cl)c1)c1ccc2c(=O)n3c(nc2c1)CCCCC3,-9%,28%,.,3.2µM*,1.8µM*,6.7µM*
O=C(/C=C/Nc1ccc(Oc2ccccc2Cl)cc1)c1ccco1,?,-10%,16µM*,3.5µM*,2.2µM*,3.4µM*
COc1ccc2c(c1OC)C(=O)N(c1ccc(F)cc1)C2,?,?,.,2µM*,1.3µM*,8.5µM*
CCCC/C=C/C(NC(=O)c1cccs1)c1ccccc1 (centres undefined),.,.,-42%,.,.,.
Cc1ccc(C)c(N2CCN(C(=O)C34CC5CC(C3)CC(n3nnc(C)n3)(C5)C4)CC2)c1,-11%,0%,.,-13%,-16%,2%
O=c1c(-c2cnn(-c3ccccc3)c2)coc2cc(O)ccc12,?,26%,.,2.8µM*,1.8µM*,5.4µM*
C/C(=N\NC(=O)c1cccc(O)c1)c1cccc(NC(=O)c2ccc(F)cc2)c1,3%,10%,.,?,14%,1.9µM*
Cc1oc2ncn(CC(C)C)c(=O)c2c1C(=O)NC(C)c1ccccc1 (centres undefined),.,.,.,.,.,-7%
O=C(CCn1c(=O)oc2ccccc21)N1CCN(C(c2ccccc2)c2ccccc2)CC1,-13%,0%,-24%,0%,0%,-1%
O=C1c2ccccc2-c2nc3ccccc3cc21,?,?,.,3.5µM*,5µM*,2.1µM*
CCCCC(=O)N/N=C/c1ccc(N2CCOCC2)c([N+](=O)[O-])c1,-1%,3%,0%,-1%,?,1%
CCCCOc1ccc(N=Cc2ccc[nH]2)cc1,5%,4%,.,1%,16%,3.8µM*
CC1CC2C3CCC4=CC(=O)C=C[C@@]4(C)[C@]3(F)C(O)C[C@]2(C)[C@]1(O)C(=O)COP(=O)(O)O (some centres undefined),.,.,14%,.,.,.
COc1ccc(OCC(=O)N/N=C(\C)c2ccc(OC)cc2)cc1,1%,-4%,-8%,-2%,1%,24µM*
O=C(Nc1ccc(F)cc1)Nc1ccc(N2CCOCC2)c2nonc12,?,12%,?,?,2.2µM*,?
CN(C(=O)c1ccc(NC(=O)c2ccco2)cc1)c1ccccc1,?,21%,.,?,?,17µM*
COCC(C)n1c(C)cc(C(=O)COC(=O)c2cccn2C)c1C (centres undefined),?,17%,.,.,.,.
O=[N+]([O-])c1cccc(/C=N/Nc2nc(NCc3ccccc3)nc(N3CCOCC3)n2)c1O,-15%,-3%,.,-4%,-6%,17µM*
Cc1ccc(C)c(NC(=O)CSc2nncn3c2cc2sccc23)c1,.,.,.,.,.,4%
COc1ccc(Cl)cc1NC(=O)c1cc2ccccn2n1,.,.,.,.,.,-2%
CCN1CCN(C(=O)c2cc3cc([N+](=O)[O-])ccc3oc2=O)CC1,6%,6%,8%,1%,-6%,-1%
Cn1c2c(c(=O)[nH]c1=O)C(c1ccc(O)cc1)C1=C(N2)c2ccccc2C1=O (centres undefined),1%,0%,-18%,-11%,-4%,17µM*
O=[N+]([O-])c1cc(-c2nc(-c3ccccc3)no2)ccc1N1CCOCC1,.,.,.,.,.,4%
CCOC(=O)c1sc(=NC(=O)CCSc2ccccc2)n(C)c1C,?,18%,?,?,?,?
O=C(C(=O)N1CCCC1CO)N1CCCC1CO (centres undefined),-1%,-2%,.,-4%,-8%,1%

# Screening data: PubChem, National Center for Advancing Translational Sciences (NCATS)
